Compound activity from PubChem.
Sampled rows, rich in hits. Any-hit rate of the full collection: about 1.8%.
GLP-1R agonist: agonists of human GLP-1 receptor. P43220. HEK293 GLP-1R CRE-luciferase, luminescence, 4-6 h; cells express a hypersensitive GLP-1R form. Potency, µM (highest dose often 45.6 µM), for inactives: top-dose activation, actives largely listed as activators. actives 0.007% (n = 380,000); note: potency is the fitted concentration of half-maximal effect; % of control where 0% means no effect
GLP1R inv ag: inverse agonists of human GLP-1 receptor; HEK293 GLP-1R CRE-luciferase, luminescence, 24 h; GLP-1R form is constitutively active; Potency, µM (series often up to 38.3 µM), inactives show top-dose activity change, negative = inhibition, actives largely listed as inhibitors; actives 1.6% (n = 410,000); AID 624417; note: potency is the fitted concentration of half-maximal effect; % is set by controls: 0 for no effect and ±100 for the full control effect; nearly all actives have a fitted effect of over 55% in size
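Inverse agonism was detected as reduced cAMP-driven luciferase luminescence after 24 h compound treatment. The cells were HEK293 clones expressing constitutively active human GLP-1R with the reporter. Reporter-only and GPR119 cell lines served as counterscreen controls.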
TSHR antag: antagonists of human thyroid stimulating hormone receptor; P16473; TSHR-expressing cells, TSH-stimulated cAMP HTRF, 2 h; active compounds read low; activity change, negative = inhibition, % at 11.5 µM; actives 0.2% (n = 330,000); AID 504810;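 active = activity change below a set negative limit, meaning inhibition stronger than a set level, cut at about -70% in these data; inconclusive = activity change between two set negative limits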; note: % is set by controls: 0 for no effect and ±100 for the full control effect
Target sequence (P16473 whole entry, looked up): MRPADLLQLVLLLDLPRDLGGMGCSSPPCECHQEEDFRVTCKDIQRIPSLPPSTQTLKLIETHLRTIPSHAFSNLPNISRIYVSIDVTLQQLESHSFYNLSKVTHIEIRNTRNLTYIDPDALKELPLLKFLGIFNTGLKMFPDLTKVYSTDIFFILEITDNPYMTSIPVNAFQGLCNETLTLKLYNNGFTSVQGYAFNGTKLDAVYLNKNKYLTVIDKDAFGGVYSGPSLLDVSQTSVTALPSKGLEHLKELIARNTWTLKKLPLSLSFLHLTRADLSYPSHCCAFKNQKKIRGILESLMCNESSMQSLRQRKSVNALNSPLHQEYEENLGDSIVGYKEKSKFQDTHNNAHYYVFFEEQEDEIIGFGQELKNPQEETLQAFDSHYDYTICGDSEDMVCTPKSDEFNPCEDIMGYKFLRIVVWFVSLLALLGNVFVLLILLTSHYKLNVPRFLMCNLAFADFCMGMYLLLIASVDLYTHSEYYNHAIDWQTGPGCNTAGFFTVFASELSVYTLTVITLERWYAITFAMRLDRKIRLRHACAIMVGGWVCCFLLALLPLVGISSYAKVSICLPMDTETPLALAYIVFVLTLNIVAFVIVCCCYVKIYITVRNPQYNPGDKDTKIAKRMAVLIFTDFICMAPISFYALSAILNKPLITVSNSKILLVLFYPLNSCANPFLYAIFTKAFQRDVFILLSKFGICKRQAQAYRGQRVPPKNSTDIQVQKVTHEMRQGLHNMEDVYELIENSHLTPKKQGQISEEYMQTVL
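Cell-based HTRF cAMP assay; TSHR cells + compound, TSH EC80 (4nM final), 2 h, 37 deg C. Lysis with anti-cAMP cryptate and cAMP-d2, 30 min RT, read 665/620 nm.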
PTHR1 agonist: activates the human parathyroid hormone receptor PTHR1. HEK293 GP2 PTHR1 cells, GloSensor cAMP luminescence, 1 h. Potency, µM (highest dose often 115 µM), for inactives: top-dose activation, usual class: activators. actives 0.075% (n = 410,000). AID 743266; note: potency is the fitted concentration of half-maximal effect; nearly all actives have a fitted effect of over 55% in size
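HEK-293-derived GP2 cells expressing PTHR1 and a GloSensor cAMP reporter, 3,000/well, plated overnight, given luciferin plus IBMX (each 0.5 mM as added) for 1 h at 37 °C, then compound for 1 h at 37 °C. Luminescence was read after 15 min at room temperature.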
HEK293 tox: cytotoxic in the GLP-1 receptor inverse agonist counter-screen; HEK293 cAMP-luciferase reporter cells, luminescence, 24 h; actives 0.13% (n = 410,000); Potency, µM (titrated, usually from 38.3 µM), for the others: at the top dose activity change, negative = inhibition, hits mostly inhibitors;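 note: loss of luciferase light is scored as toxicity; potency is the fitted concentration of half-maximal effect; % is set by controls: 0 for no effect and ±100 for the full control effect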
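Compound-treated cells are incubated 24 hr at 37 deg C under 5% CO2 after a 12 hour attachment period, then luciferase detection reagent is added and luminescence is measured following 12 min at room temperature; lowered signal indicates toxicity.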
* = called active by the depositor; i = inactive; ? = inconclusive; nt = not tested or not shown; [ ] = another dose, or the depositor's remark. Unless noted, calls come from the whole dose curve; as a rule, active = well fitted curve in the direction sought with a large enough effect; inconclusive = small, poorly fitted or top-dose-only effect, or another doubt; inactive = no such curve, though single readings can be large; an effect the other way counts as inactive or inconclusive.

SMILES	GLP-1R agonist	GLP1R inv ag	TSHR antag	PTHR1 agonist	HEK293 tox
COC(=O)c1c(C)oc2ccc(N(C(=O)c3ccncc3)S(=O)(=O)c3c(C)cc(C)cc3C)cc12	nt	-24%	nt	-15%	0%
CCOC(=O)c1noc2ncnc(Nc3ccc(C)c(F)c3)c12	nt	4%	nt	-22%	1%
CC(C)C[C@H](NC(=O)c1[nH]cnc1C(=O)N[C@@H](Cc1ccccc1)C(=O)OC(C)(C)C)C(=O)OCc1ccccc1	6%	?	-4	-35%	-5%
CCOC(=O)c1cc(-c2ccccc2C)nn1CC1CC(c2ccc(OC)cc2)=NO1 (centres undefined)	26%	11µM*	-8	i	2%
CCc1nc2c(OCc3ccc(C(F)(F)F)cc3)cccn2c1N(C)C(=O)C1CC1	-7%	14µM*	nt	-24%	-7%
CCOC(=O)c1cnc(-n2nc(C)cc2C)nc1NCc1ccccc1	-2%	3.5µM*	7	-18%	?
COc1ccccc1NC(=S)NCCSc1ccc(Cl)cc1	10%	1%	-13	i	2%
Cc1ccc(-c2noc(-c3nnn(CC(=O)Nc4cc(Cl)ccc4C)c3N)n2)cc1	nt	15%	nt	-20%	1%
O=C(NC(=S)Nc1ccccn1)c1ccc(-c2ccccc2)cc1	2%	?	-16	-24%	?
Cc1ccc(C(c2ccc(C)o2)c2cccc([N+](=O)[O-])c2O)o1	-15%	?	0	-14%[57.5 µM]	1%
O=C(Nc1cccc(C(F)(F)F)c1)c1ccc2snnc2c1	-7%	7%	nt	i	-10%
Cc1ccc(NC(=O)C(Cc2ccccc2)NS(=O)(=O)c2cccc3nsnc23)c(C)c1 (centres undefined)	nt	-24%	nt	-15%	1%
N=C1S/C(=C\c2ccc(-c3cccc(Cl)c3)o2)C(=O)N1c1nccs1	0%	?	15	i	?
O=C(c1ccncc1)N1N=C(c2ccc(Br)cc2)CC1c1ccccc1O (centres undefined)	7%	?	10	-92%	0%
CCCNC(=O)c1ccccc1NS(=O)(=O)c1ccc(OC)c(OC)c1	15%	9%	7	-21%	18%
CCN(CC)CC(O)Cn1c2ccccc2c2ccccc21 (centres undefined)	18%	?	-2	i	16%
Cc1cc(C)c(S(=O)(=O)N2CCN(C(=O)c3c(C)nn(-c4ccccc4)c3Cl)CC2)c(C)c1	-19%	8.9µM*	nt	-42%	-8%
CCC(=O)Nc1ccc(-c2ccc(N3CCC(C)CC3)nn2)cc1	0%	7.9µM*	3	-3%	5%
Cc1ccc(C)c(NC(=O)c2cnc(N3CCCC3)nc2C)c1	nt	8%	nt	i	-1%
CC1=CC2=NC(=O)/C(=C\c3cccn3CCOc3cccc(C)c3)C(=N)N2O1	9%	10µM*	-15	-21%	-4%
O=C1c2ccccc2NC(c2ccc(Cl)cc2Cl)N1Cc1ccccc1 (centres undefined)	-15%	7.1µM*	-25	-3%	-14%
CC(C)(C)OC(=O)N1CCC[C@H]1c1nnc(SCc2ccccc2Cl)o1	2%	?	-12	-33%[57.5 µM]	-13%
COc1ccccc1Nc1nnc(SCc2nnc(-c3cc(OC)c(OC)c(OC)c3)o2)s1	18%	-20%	-7	i	-25%
COc1ccc(CCNC(=O)CCCn2c(=O)c3ccccc3n(CC(=O)Nc3c(C)cc(C)cc3C)c2=O)cc1OC	0%	6%	nt	i	-6%
c1ccc(COc2ncnc3c2ncn3CCCNCC(c2ccccc2)c2ccccc2)cc1	-8%	?	nt	-27%	11µM*
SMILES	GLP-1R agonist	GLP1R inv ag	TSHR antag	PTHR1 agonist	HEK293 tox
CC(C)c1ccc(NC2CCCN(C(=O)CC3CCCC3)C2)cc1 (centres undefined)	20%	6.3µM*	8	-30%	6%
O=c1[nH]c(/C=C\c2ccc(O)c(O)c2)nc(O)c1[N+](=O)[O-]	2%	-11%	-8	i	11µM*
COc1ccc(Cn2nnnc2C(C(C)C)N2CCN(c3ccccc3OC)CC2)cc1 (centres undefined)	0%	?	-86*	-14%	-21%
CC(=O)O[C@H]1[C@@H](O)[C@H](O)[C@H](Oc2c(O)c(C)c3c4c2[C@@H](C)CC[C@@H]4[C@@H](C)C[C@H]3C=C(C)C)O[C@H]1C	-2%	11µM*	6	i	?
CCCN(CC(=O)Nc1ccccc1OC)C(=O)c1cc(-c2cccs2)nn1-c1ccccc1	4%	11µM*	8	-11%	10%
Cc1cccc(NC(=O)C23CCC(C)(C2Br)C3(C)C)c1 (centres undefined)	2%	3.5µM*	-1	i	9%
Cc1ccc(C)c(C(C)NC(=O)C2CCCC2)c1 (centres undefined)	-6%	-18%	36	i	6%
O=C(CN1CCN(Cc2ccccc2)CC1)Nc1ccccc1-c1ccccc1	15%	2µM*	-14	i	-20%
CCCN(CCC)C(=O)Cn1c(=O)n(-c2ccc(C)cc2)c(=O)c2ccc(C(=O)NCc3ccccc3Cl)cc21	1%	14%	nt	i	-2%
COc1ccccc1C1CC(c2c(-c3ccccc3)c3cc(Cl)ccc3[nH]c2=O)=NN1S(C)(=O)=O (centres undefined)	-6%	10µM*	-21	-11%[57.5 µM]	-23%
CCO[C@@H]1OC(C(=O)Nc2ccccc2)=C[C@H](c2ccc(C(F)(F)F)cc2)[C@H]1CCCO	-1%	4.5µM*	-5	-36%	-13%
Cc1ccc(C)c(NC(=O)C(=O)NCCc2csc3nc(-c4ccccc4C)nn23)c1	nt	-18%	nt	-96%	15%
O=C(CSCc1ccc(F)cc1)N1CCc2c([nH]c3ccccc23)C1c1ccc(Cl)cc1 (centres undefined)	nt	?	nt	i	-9%
COc1cccc(C(C(=O)NC2CCCC2)N2CCN(c3cc(C)ccc3C)CC2)c1OC (centres undefined)	nt	8.9µM*	nt	i	-8%
CCN(CC)CCNC(=O)CCc1c(C)nc2c(c(C)nn2-c2ccc(C)cc2)c1C	0%	1.6µM*	31	-40%	?
O=C1[C@H]2[C@@H](c3ccc(F)cc3)N3C(=O)N(c4cccc(Br)c4)C(=O)[C@@]3(Cc3ccccc3)[C@H]2C(=O)N1C1CCCCC1	0%	2.8µM*	-1	-16%	7%
CCCCNc1c2c3c(cccc3n(C)c1=O)C(=O)c1ccccc1-2	9%	-10%	-23	i	243%
Cn1cc(C(=O)N/N=C/c2c(O)ccc3ccccc23)ccc1=O	0%	3.2µM*	-20	i	53%
